Source: PubChem BioAssay (National Center for Advancing Translational Sciences (NCATS))
Shown are actives, neighbours in structure and some others; about 18% of the full set was active somewhere.
VDR inh = Inhibitors of the vitamin D receptor (VDR): qHTS. Vitamin D3 receptor (Homo sapiens), P11473. VDR-SRC2-3 peptide fluorescence polarization, 2 h. Potency, µM, for the others: max response, negative = inhibition, usual class: inhibitors. hit rate 0.93% among 400,000
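Fluorescence polarization assay of small-molecule disruption of VDR binding to coregulator peptide SRC2-3. Compounds and controls pin-transferred, then read after 2 h incubation at ambient room temperature.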
TDP1 cell noCPT = qHTS for Inhibitors of human tyrosyl-DNA phosphodiesterase 1 (TDP1): qHTS in cells in absence of CPT. DT40 Tdp1-/- hTDP1 cells, no CPT, ATP luminescence, 48 h. Potency, µM (highest dose often 46.2 µM), for inactives: top-dose activity change, negative = growth inhibition, hits mostly inhibitors. hit rate 15% among 420,000; further: nearly all actives have a fitted effect of over 55% in size
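Chicken DT40 Tdp1-/- cells stably complemented with human TDP1 were seeded at 400 cells/well with DMSO in place of 20 nM camptothecin. After compound pinning, cells grew at least 48 hr at 37 °C; viability read by CellTiter-Glo luminescence.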
TDP1 block = qHTS Assay for Inhibitors of Tyrosyl-DNA Phosphodiesterase (TDP1); Potency, µM (top dose mostly 130 µM), for inactives: top-dose activity change, negative = inhibition, usual class: inhibitors; recombinant TDP1, AlphaScreen DNA substrate cleavage; hit rate 0.28% among 350,000; further: nearly all actives have a fitted effect of over 40% in size
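Compounds were preincubated with Tdp1 (1 nM final) for 15 min at room temperature before substrate (15 nM final) started a 5 min reaction; beads (10 ug/ml final) were then added for 10 min before AlphaScreen detection.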
TDP1 cell CPT = qHTS for Inhibitors of human tyrosyl-DNA phosphodiesterase 1 (TDP1): qHTS in cells in presence of CPT; chicken DT40 Tdp1-/-;hTDP1 cells + 20 nM CPT, ATP luminescence, 48 h; Potency, µM (highest dose often 46.2 µM), inactives show at the highest dose activity change, negative = growth inhibition, most hits filed as inhibitors; hit rate 12% among 420,000; AID 686979, 2013; further: nearly all actives have a fitted effect of over 55% in size
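Chicken DT40 Tdp1-/- cells stably complemented with human TDP1 were seeded at 400 cells/well in medium containing 20 nM camptothecin, exposed to pin-transferred compounds, and grown at 37 °C for at least 48 hr. Viability was read as ATP luminescence.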
PLK1 PBD inh = qHTS for Inhibitors of PLK1-PDB (polo-like kinase 1 - polo-box domain): Primary Screen. Serine/threonine-protein kinase PLK1 (Homo sapiens), P53350. Plk1 PBD binding of FITC phosphopeptide, fluorescence polarization. Potency, µM, for the others: max response, negative = inhibition, most hits filed as inhibitors. hit rate 2.8% among 360,000; further: series mostly up to about 57 µM; nearly all actives have a fitted effect of over 65% in size
Target sequence (P53350 whole entry, looked up, the tested form may be a part): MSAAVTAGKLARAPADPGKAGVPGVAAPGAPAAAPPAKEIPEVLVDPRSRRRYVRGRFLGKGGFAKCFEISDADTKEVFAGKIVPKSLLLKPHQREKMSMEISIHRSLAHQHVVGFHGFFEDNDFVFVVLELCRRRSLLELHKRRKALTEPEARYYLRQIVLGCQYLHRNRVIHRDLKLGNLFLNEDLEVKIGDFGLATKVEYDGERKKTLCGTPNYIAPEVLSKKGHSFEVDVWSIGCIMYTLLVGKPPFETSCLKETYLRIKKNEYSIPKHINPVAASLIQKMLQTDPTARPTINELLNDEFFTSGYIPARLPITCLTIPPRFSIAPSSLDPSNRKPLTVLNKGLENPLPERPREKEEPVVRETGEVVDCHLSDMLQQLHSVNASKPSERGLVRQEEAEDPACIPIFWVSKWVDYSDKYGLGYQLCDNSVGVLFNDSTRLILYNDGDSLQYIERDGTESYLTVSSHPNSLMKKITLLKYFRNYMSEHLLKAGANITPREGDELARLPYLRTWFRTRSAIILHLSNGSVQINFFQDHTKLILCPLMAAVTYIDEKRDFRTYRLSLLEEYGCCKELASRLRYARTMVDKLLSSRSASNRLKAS
GCN5L2 inh = qHTS Assay for Inhibitors of GCN5L2; GCN5L2 HAT assay, ThioGlo1 CoA-SH fluorescence; hit rate 0.21% among 390,000; AID 504327, 2011; Potency, µM (series often up to 58.9 µM), for inactives: at the highest dose activity change, negative = inhibition, hits mostly inhibitors; Histone acetyltransferase KAT2A (Homo sapiens), Q92830
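Enzyme at 20nM final was mixed with library compounds for 15 min at room temperature. Peptide H3(1-25) at 75uM, acetyl-CoA at 70uM and ThioGlo1 at 50uM were then added. Plates were read immediately and after 20 min (Ex340nm/Em540nm).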
Active calls of the source: *; ? = inconclusive; . = not tested or not shown; [ ] = another dose, or the depositor's remark. The call rests on the fitted dose curve; in most records, active means well fitted curve in the direction sought with a large enough effect; inconclusive means small, poorly fitted or top-dose-only effect, or another doubt; inactive means no such curve, though single readings can be large; an effect the other way counts as inactive or inconclusive. On the % scale 0 is the no-effect control and ±100 the full control effect; potency means the concentration at half of the fitted maximal effect.

SMILES	VDR inh	TDP1 cell noCPT	TDP1 block	TDP1 cell CPT	PLK1 PBD inh	GCN5L2 inh
CC(C)Cc1nc2oc3c(Cl)ncnc3c2c2c1CCC2	-12%	18µM*	2%	13µM*	3%	-1%
COc1ccc(NC(=O)CN2C(=O)/C(=C3\SC(=S)N(CCC(=O)O)C3=O)c3ccccc32)cc1	-13%	8%	7%	-2%	11µM*	-9%
O=C(OCC(=O)N1CCc2ccccc21)c1c2c(nc3ccccc13)CCCC2	-26%	23µM*	0%	16µM*	-2%	-8%
CCc1ccc(C2c3c(oc4ccc(F)cc4c3=O)C(=O)N2CCc2ccc(OC)cc2)cc1 (stereo not given)	-8%	?	4%	?	.	-7%
C[C@@H]1O[C@H](O[C@@H]2C(O)[C@H](O)[C@@H](CO)O[C@H]2Oc2cc(O)c3c(=O)cc(-c4ccc(O)cc4)oc3c2)[C@H](O)[C@H](O)[C@H]1O (stereo not given in full)	-1%	.	7%	.	.	0%
CCN(CC)C1CC(=O)N(c2cccc(C)c2)C1=O (stereo not given)	.	.	3%	.	.	12%
O=c1c(S(=O)(=O)c2ccccc2)cn(Cc2cccc(F)c2)c2cc(N3CCOCC3)c(F)cc12	0%	23µM*	-7%	?	.	-6%
COc1ccc(S(=O)(=O)N2CCN(C(=O)c3ccco3)CC2)c(C)c1C	13%	?	4%	?	1%	-13%
Cc1ccc(-c2cc(C(=O)NCc3ccccn3)c3ccccc3n2)cc1C	?	7.3µM*	8%	?	24µM*	-10%
CCCc1nc2ccc(C(=O)OC)cn2c1Cc1ccc(C)cc1	.	23µM*	.	18µM*	-12%	.
COc1ccc(NC(=O)CSc2nc3c(oc4ccccc43)c(=O)n2Cc2ccco2)cc1Cl	-1%	21µM*	.	?	.	-3%
CCNC(=S)NNC(=O)c1cc(-c2ccc(OCC)cc2)nc2ccccc12	27%	4.5µM*	11%	5µM*	-16%	-3%
O=C1COc2ccc(C(=O)COC(=O)c3cnc(Cl)c(Cl)c3)cc2N1	1%	-20%	3%	-10%	-9%	-7%
COc1cc(SC)ccc1C(=O)OCc1nc2ccsc2c(=O)[nH]1	?	9.2µM*	.	8.2µM*	-6%	0%
Cc1cc2[nH]c(=O)c(=O)[nH]c2cc1S(=O)(=O)Nc1cccc(F)c1	-3%	-10%	0%	9%	-5%	0%
COC(=O)c1ccc2c(=O)n(CCCCCC(=O)NCc3ccccc3)c(=O)[nH]c2c1	12%	-18%	4%	-18%	0%	-10%
CCOCc1cc(CN2CCN(c3cccc(C(F)(F)F)c3)CC2)c(O)c2ncccc12	2%	6.5µM*	13%	6.5µM*	.	-17%
COc1ccc(C)cc1Nc1n[n+](C)c(-c2ccc(O)cc2O)s1	10%	-23%	.	-13%	-8%	8%
CC(=O)c1ccc(NC(=O)CSc2nc(C3CCCC3)nc3c2c(=O)n(C)c(=O)n3C)cc1	14%	5.2µM*	5%	5.2µM*	.	-15%
Cc1cnc(C(=O)OCc2nc3ccsc3c(=O)[nH]2)cn1	-8%	0%	14µM*	-1%	-26%	-13%
Cc1cc(C)n(S(=O)(=O)c2ccc(Cl)cc2)n1	-8%	-1%	2%	-4%	-4%	0%
CCCNc1nc2nc3ccccn3c(=O)c2cc1C(=O)NCCN1CCOCC1	1%	-11%	.	11%	-2%	-4%
CN(C)S(=O)(=O)c1cccc(N=c2scc(-c3ccc4c(c3)NC(=O)CO4)n2CC2CCCO2)c1 (stereo not given)	-1%	7.3µM*	9%	6.5µM*	-6%	-3%
CC(C)n1ncc2c(C(=O)N3CCN(Cc4ccc(Br)s4)CC3)cc(C3CC3)nc21	4%	23µM*	3%	26µM*	-2%	-7%
O=C(O)c1ccc2c(c1)C(=O)N(CCc1ccccc1)C2=O	-5%	4%	.	3%	-1%	2%
SMILES	VDR inh	TDP1 cell noCPT	TDP1 block	TDP1 cell CPT	PLK1 PBD inh	GCN5L2 inh
O=C(NCN1CCN(c2ccccc2)CC1)c1cnccn1	-5%	4%	.	-15%	-2%	-2%
CC(=O)c1ccc(-c2ccccc2[C@H]2[C@H]3C=CC[C@@H](C)[C@@H]3C(=O)N2Cc2ccccc2)cc1	.	.	0%	.	.	-4%
COC(=O)c1ccc(NC(=O)c2c(NCc3ccc(C)o3)sc3c2CCCC3)cc1	-8%	?	7%	15µM*	.	-15%
CCOc1ccc(C2c3c(oc4ccc(C)cc4c3=O)C(=O)N2CCCN(C)C)cc1 (stereo not given)	0%	-6%	-1%	2%	.	9%
Cc1ccccc1-c1nc(CS(=O)CC(=O)NCCc2ccc(Cl)cc2)c(C)o1 (stereo not given)	-14%	?	6%	16µM*	19µM*	0%
Cc1ccc(Nc2nc(NCc3ccccc3)nc3ccsc23)c(C)c1	.	6.5µM*	.	23µM*	-14%	.
COc1ccc(OC)c(S(=O)(=O)N2CCC(n3c(C)nc4cccnc43)CC2)c1	9%	-12%	8%	?	.	15%
CC(C)CN1CCc2nc(N3CCN(C)CC3)ncc2C1	7%	-24%	9%	-13%	.	-1%
Cc1ncoc1C(=O)N1CCCC(C(=O)c2ccc(-c3ccccc3)cc2)C1 (stereo not given)	7%	23µM*	5%	18µM*	-5%	-5%
Cc1ccc2nc(-c3ccccn3)cc(C(=O)NC3CCN(C)CC3)c2c1	.	.	4%	.	.	-3%
COc1ccc(S(=O)(=O)NC2CC(=O)N(c3ccc(C)c(C)c3)C2)cc1 (stereo not given)	0%	16µM*	.	?	2%	0%
COc1cc2nc(C3CCC3)nc(N3CCN(c4ccccc4OC)CC3)c2cc1OC	-7%	16µM*	8%	16µM*	-1%	-6%
Cc1ccc(C)c(NC(=O)CC2NCCNC2=O)c1 (stereo not given)	17%	6%	1%	-4%	.	-5%
Cc1ccc(C2CC(=O)C=C(Nc3ccc(Cl)cc3)C2)cc1 (stereo not given)	-13%	?	2%	?	-3%	-9%
O=C(NC(=S)N1CCCc2ccccc21)c1ccc(Cl)cc1	?	?	-2%	-18%	27µM*	-5%
